aSyn UTR act – Activators via SNCA 5'UTR binding, MLPCN; alpha-synuclein 5'UTR reporter, activators screen; activity score, % (tested at 7.5 µM), hits read low; 300,000 tested, 7.1% active; AID 1814, 2009; in the data active means activity score below about -60%
Numbers without * were called inactive. Not all results are given here.

SMILES	aSyn UTR act
COc1cccc(NC(=O)C2CCN(S(=O)(=O)c3ccc4c(c3)NC(=O)C(C)S4)CC2)c1 (centres undefined)	-68*
COc1ccc(C)cc1-n1nnnc1SCc1nc2ccccc2s1	-148*
Cc1ccc(C(=O)N(C)c2nnc(-c3ccncc3)s2)cc1	-107*
CCOC(=O)Nc1nc(-c2ccc(Cl)cc2Cl)cs1	-97*
O=C(Cc1ccc(-c2ccccc2)cc1)NCc1ccccc1	104
O=C1CN(c2ccccc2)C(=S)N1C(=O)c1ccccc1	-154*
COc1ccc(C2Nc3ccccc3C(=O)N2c2ccc(C)cc2)cc1Cn1nnc2ccccc21 (centres undefined)	-122*
Cc1ccc(N=Nc2c(O)[nH]c3ccc(F)cc23)cc1	-137*
S=c1nc(COc2ccccc2)[nH]c2ccccc12	-112*
CC(C)OC(=O)c1cccc(NC(=O)c2ccccc2)c1	-132*
Cc1ccccc1NC(=O)c1cc2ccccc2o1	-172*
O=C1c2ccccc2C(=O)c2c1ccc1c(=O)n(-c3ccccc3)[nH]c21	-110*
COC(=O)c1sc(NC(=O)c2oc3ccccc3c2C)nc1C	-142*
O=C(Nc1nc2ccccc2[nH]1)C1CCCC1	-80*
NNC(=O)c1nn(-c2ccccc2)cc1O	83
CC1=NN(c2ccc(C(=O)O)cc2)C(=O)/C1=C/c1ccc(-c2ccccc2F)o1	-88*
O=C(NCc1cccnc1)/C(=C/c1ccc(-c2cccc(Cl)c2)o1)S(=O)(=O)c1ccccc1	-193*
COc1cccc(CNc2ccc3c(c2)CCC3)c1	-167*
COc1ccc2c(=O)c(C(=O)NCCc3ccccc3)c[nH]c2c1	-169*
CCOc1ccc(NC(=O)NC(=O)N(C)S(=O)(=O)c2ccc(C)cc2)cc1	-82*
COc1ccccc1NC(=O)c1ccc2[nH]c(C)c(C)c2c1	-145*
c1ccc(-c2noc(CC3CCCCC3)n2)nc1	-69*
CCOc1ccc(-c2ccc(SCC(=O)NCC3CCCO3)nn2)cc1 (centres undefined)	-67*
CCC(C)NC(=O)c1cc(-c2ccc3c(c2)OCO3)on1 (centres undefined)	-141*
CCOC(=O)C1(Cc2ccccc2Cl)CCN(C(=O)c2cnccn2)CC1	-125*
SMILES	aSyn UTR act
O=C(NNS(=O)(=O)c1ccccc1[N+](=O)[O-])c1cccc([N+](=O)[O-])c1	-69*
Cc1ccc(N/C=C/C(=O)c2ccccc2)cc1Br	-83*
CCc1ccc2nc(NC(=O)c3cc(C)on3)sc2c1	-66*
c1ccc(CSc2nnc(-c3ccncc3)o2)cc1	-104*
CC1(C)CC(=O)C(N=Nc2cccc(S(=O)(=O)N3CCOCC3)c2)=C(O)C1	41
N/C(=N\OC(=O)c1ccoc1)c1ccc(Br)cc1	-111*
CCNC(=O)c1cc2c(=O)n3cccc(C)c3nc2n(CCc2ccccc2)c1=N	-105*
CCc1ccc(-c2cc(C(=O)Nc3c(C)n(C)n(-c4ccccc4)c3=O)c3ccccc3n2)s1	-68*
Cc1cc(/C=C2\SC(=S)N(C)C2=O)c(C)n1-c1ccccc1O	-126*
Cc1sc2ncnc(Sc3ccccc3C(=O)Nc3ccc(Br)cc3)c2c1C	-86*
CCOc1cc(/C=C/c2nc3ccccc3c(=O)[nH]2)ccc1O	-133*
O=C(NC(=S)Nc1cccc(F)c1)c1cccc([N+](=O)[O-])c1	-109*
Cc1ccc(N2C(=O)c3ccccc3NC2C(C)Cc2ccc3c(c2)OCO3)cc1 (centres undefined)	-68*
Fc1ccc(COc2ccc(C(=S)N3CCCC3)cc2)cc1	-77*
Cc1ccc(COc2ccc(C)nc2[N+](=O)[O-])cc1	-118*
O=C(Nc1ccn(Cc2ccccc2F)n1)c1ccc(COc2cccc(Br)c2)cc1	-150*
Cc1ccc(NC(=O)c2ccc(=O)[nH]n2)cc1C	-102*
O=c1[nH][nH]c(-c2ccccc2O)c1C(C[N+](=O)[O-])c1ccc(Cl)cc1Cl (centres undefined)	-83*
CC(=O)c1ccc(-n2c(C)ccc2-c2ccccc2)cc1	-109*
CCOc1ccc2nc(NC(=O)Cn3[nH]c(=O)c4ccccc4c3=O)sc2c1	-105*
Cn1c(=O)c2c(nc(SCCN3CCOCC3)n2Cc2ccc(F)cc2)n(C)c1=O	-130*
Cc1ccc(C(=O)N/N=C/c2cccc(OC(=O)/C=C/c3ccco3)c2)cn1	-100*
S=C(c1ccc(-c2ccccc2Cl)o1)N1CCCCC1	-170*
O=C(NN/C(=N/S(=O)(=O)c1ccc(Cl)cc1)c1ccccc1)c1cccc(Cl)c1	-124*
Clc1nc(-c2ccccn2)nc2scc(-c3ccccc3)c12	-206*
SMILES	aSyn UTR act
CC1(C)N=C(N)N=C(N)N1c1ccc(Oc2ccc(Cl)cc2)c(Cl)c1	85
Clc1ccc(Cl)c(-c2nc(-c3ccncc3)no2)c1	-131*
CC(=O)c1ccc(NCCC(=O)c2ccccc2)cc1	-82*
O=C1NC(=O)/C(=C/c2ccc(O)cc2)S1	-91*
CCCn1nnc(NC(=O)c2cc3ccccc3o2)n1	-156*
COc1ccc(N2C(=O)c3ccccc3C2O)cc1 (centres undefined)	-79*
Fc1cccc(/C=N/Nc2ccccn2)c1	-277*
COc1ccc2c(c1)C1=NN(/C(C)=C\C(C)=O)C(c3ccccc3)C1CC2 (centres undefined)	-141*
Cc1ccccc1-c1nnc(Cc2ccccc2)o1	-137*
CCOC(=O)c1sc(-c2ccc(OC)cc2)cc1NC(C)=O	-73*
Cn1ccsc1=NC(=O)c1ccc(Cl)cc1	-197*
O=C1NC(=O)/C(=C\c2ccc(OCc3cccc(C(=O)O)c3)c(Cl)c2)N1	70
C/C(=N\NC(=O)c1cccc(C)c1O)c1ccc(NC(=O)Cc2ccccc2)cc1	-74*
Cc1ccc2c(CN(C)Cc3ccccc3)cc(=O)oc2c1C	-80*
CSc1nc2ccc3nc(NC(=O)c4ccccc4)sc3c2s1	-318*
COc1ccc(OC)c(-c2nnc(-c3ccc(C)o3)o2)c1	-63*
COc1cc(/C=C(\C#N)c2nc3ccccc3[nH]2)cc(OC)c1O	-99*
S=C(N=Nc1ccccc1)NNc1ccccc1	-132*
CCN(Cc1ccccc1)C(=O)CCCOc1ccccc1	-91*
CCOc1ccc(-c2cc(CCCC(=O)Nc3cccc(OC)c3)no2)cc1	68
CN(C)c1ccc(/C=C(\C#N)c2ccccn2)cc1	102
CCC(=O)NCCc1nc2cc(NC(=O)c3ccccc3OC)ccc2n1C	-71*
CN(C)/N=C/C=C1\CC/C(=C\c2ccc(Br)cc2)C1=O	-84*
O=[N+]([O-])c1cccc(-c2noc(-c3ccco3)n2)c1	-96*
Cc1sc(NC(=O)COc2ccccc2)c(C#N)c1C	-91*
SMILES	aSyn UTR act
N#Cc1ccc(OCc2noc(-c3ccsc3)n2)cc1	-81*
O=C(CCCc1ccccc1)Nc1ccc(Br)cc1F	-71*
CCn1c(=N)n(CC(=O)c2ccc(Cl)c(Cl)c2)c2ccccc21	-186*
Cc1ccc(C(=O)Nc2nccc(-c3cccs3)n2)cc1	-66*
COc1ccc(-c2cn3c(C)c(C(=O)NC(C)(C)C)sc3n2)cc1	-229*
CC(C)(C)C(=O)/C=C(N)/C=C/c1ccccc1	-76*
Cc1ccc(/C=N/NC(=O)c2ccc(Br)o2)s1	-111*
COc1ccc(-c2ccc(SCC(=O)NC3CCCCC3)nn2)cc1	-83*
Cn1cccc1-c1nc2ccc([N+](=O)[O-])cc2[nH]1	-175*
c1ccc(-c2noc(-c3ccc4c(c3)OCO4)n2)nc1	91
COc1ccccc1OCCNC(=O)c1ccc(Br)cc1	-106*
CC1CC(C)CN(CCCNC(=O)c2ccc3nc(N4CCCCC4)sc3c2)C1 (centres undefined)	-273*
Cc1cc(NC(=O)c2ccc(NC(=O)C(C)C)cc2)no1	-62*
O=C(Nc1ccc2c(c1)OCO2)c1cccc(F)c1	-183*
Cc1ccc(-c2cc(-c3ccc(F)cc3)nc(N)c2C#N)o1	63

Screening results (PubChem BioAssay)
